Values joined by “and” are separate entries in the source; they are usually repeats but may differ in a detail not shown here. Equal entries are not always repeated. Active and inactive are the calls of the source.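 Rule for the calls, unless noted: active = mean z-score across replicates of 1.96 or higher in either the MELAS or the Rieske mutant cell line; inactive = the rest.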
How the values were obtained:
[1] = viability loss with induced miR-34 in A549 – imaging, A549 dox-inducible miR-34, nuclei and caspase counts, primary screen (AID 1347080;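 active = compounds whose cell count with miR-34 switched on is under 0.7 times the count with it off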); details: A549 miR-34 inducible, Hoechst nuclei count, 48 h
[2] = MELAS cybrid and Rieske KO viability enhancers – cell-based, MELAS cybrids, Rieske KO mouse fibroblasts, CellTiter-Glo, primary screen (AID 1508586); details: low glucose;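 note: z relative to plate mean and SD of compound and empty wells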
[3] = stronger effect = lower value, cell number ratio, induced over uninduced
[4] = measured here: relative caspase fold change +Dox/-Dox
[5] = measured here: total cells with miR-34 induction, stronger effect = lower value
[6] = measured here: total cells without miR-34 induction
[7] = MELAS cybrid survival, CellTiter-Glo 48 h, stronger effect = higher value
[8] = Rieske KO mouse fibroblast survival, CellTiter-Glo 72 h
Note: test concentration not given here.

| SMILES | fold change [1, 3] | fold change [1, 4] | cell count [1, 5] | cell count [1, 6] | z-score [2, 7] | z-score [2, 8] |
| --- | --- | --- | --- | --- | --- | --- |
| CCOC(=O)C(CCc1ccccc1)NC1CCCN2CCCC(C(=O)O)N2C1=O (stereo not given) | 0.927 (inactive) | 0.673 | 7550 | 8150 | -0.275 (inactive) | -0.0266 |
| N#Cc1cc(CN2CCC(Nc3ncnc4sc(Cl)cc34)CC2)ccc1F | 0.932 (inactive) | 0.447 | 6280 | 6740 | -0.501 (inactive) | -0.555 |
| CCC(C)[C@H]1O[C@]2(CCC1C)CC1C[C@@H](CC=C(C)C(O[C@H]3CC(OC)C(O[C@H]4CC(OC)C(O)C(C)O4)C(C)O3)C(C)C=CC=C3CO[C@@H]4C(O)C(C)=C[C@H](C(=O)O1)[C@]34O)O2 (stereo not given in full) | 1.18 (inactive) | 0.443 | 3750 | 3170 | -0.0305 (inactive) | 0.298 |
| CCOC(=O)C(CCc1ccccc1)NC1CSC(c2cccs2)CN(CC(=O)O)C1=O (stereo not given) | 1.05 (inactive) | 0.5 | 8260 | 7900 | -0.343 (inactive) | -0.0675 |
| Cc1c(C(=O)Nc2ccc(N3CC(C)OC(C)C3)nc2)cccc1-c1ccc(OC(F)(F)F)cc1 (stereo not given) | 0.962 (inactive) | 0.609 | 6270 | 6520 | -0.33 (inactive) | 0.503 |
| C#CCNC1CCc2ccccc21 (stereo not given) | 1.01 (inactive) | 0.344 | 8040 | 7960 | -0.195 (inactive) | -0.00726 |
| CC1=C(C(=O)OC2CCCCC2)C(c2ccc([N+](=O)[O-])cc2)C2=C(CC(C)(C)CC2=O)N1 (stereo not given) | 1.46 (inactive) | 0.547 | 1480 | 1010 | -0.282 (inactive) | -2.79 |
| CCOc1cc2ncc(C#N)c(Nc3ccc(F)c(Cl)c3)c2cc1NC(=O)C=CCN(C)C | 0.915 (inactive) | 1.02 | 681 | 744 | 1.18 (inactive) | 0.656 |
| Cc1[nH]c2ccccc2c1C1=C(NCCc2ccc(F)cc2)C(=O)N(C)C1=O | 0.916 (inactive) | 0.466 | 2210 | 2410 | -0.365 (inactive) | 1.08 |
| CCOC(=O)N1c2ccc(C(F)(F)F)cc2C(N(Cc2cc(C(F)(F)F)cc(C(F)(F)F)c2)C(=O)OC)CC1CC (stereo not given) | 0.939 (inactive) | 0.794 | 8370 | 8920 | -0.304 (inactive) | 0.988 |
| C[C@]12C=CC(=O)C=C1CC[C@H]1[C@@H]3CC(O)[C@@](O)(C(=O)CO)[C@@]3(C)CC(O)[C@]12F (stereo not given in full) | 0.898 (inactive) | 0.627 | 5780 | 6430 | 0.159 (inactive) | -0.119 |
| Cn1c(=O)cc(N2CCCC(N)C2)n(Cc2ccccc2C#N)c1=O (stereo not given) | 0.958 (inactive) | 0.837 | 8510 | 8880 | -0.12 (inactive) | -0.0809 |
| CCCCc1nc2cc(C=CC(=O)NO)ccc2n1CCN(CC)CC | 1.12 (inactive) | 0.731 | 1070 | 951 | 0.665 (inactive) | -0.474 |
| COC(=O)NC(C(=O)N1CCCC1c1ncc(-c2ccc(-c3ccc(-c4cnc(C5CCCN5C(=O)C(NC(=O)OC)C(C)C)[nH]4)cc3)cc2)[nH]1)C(C)C (stereo not given) | 0.912 (inactive) | 0.711 | 6220 | 6830 | 1.19 (inactive) | 0.581 |
| CCCCCCCCCCCCCCCC(=O)OC1C(SC)OC(C(NC(=O)C2CC(CCC)CN2C)C(C)Cl)C(O)C1O (stereo not given) | 0.883 (inactive) | 0.558 | 9240 | 10500 | -0.438 (inactive) | -0.237 |
| COc1cc2c(cc1-c1c(C)noc1C)ncc1[nH]c(=O)n(C(C)c3ccccn3)c12 (stereo not given) | 0.947 (inactive) | 0.831 | 7600 | 8030 | 0.365 (inactive) | -1.83 |
| CCOC(=O)C(CCc1ccccc1)NC(C)C(=O)N1C(=O)N(C)CC1C(=O)O (stereo not given) | 0.891 (inactive) | 1.39 | 7920 | 8880 | 0.163 (inactive) | -0.0366 |
| CC(NC(=O)C(O)C(C)C)C(=O)NC1C(=O)N(C)CCc2ccccc21 (stereo not given) | 0.932 (inactive) | 0.791 | 7480 | 8020 | -0.185 (inactive) | -1.14 |
| COC(c1ccccc1)(c1ccccc1)C(Oc1nc(C)cc(C)n1)C(=O)O (stereo not given) | 0.951 (inactive) | 0.955 | 7820 | 8220 | -0.106 (inactive) and 0.539 (inactive) | 0.0441 and -0.167 |
| C#CCC(c1nc2cc(Cl)ccc2c(=O)n1Nc1ccccc1)N(CCCN)C(=O)c1cccc(Cl)c1F (stereo not given) | 0.689 (active) | 0.42 | 882 | 1280 | 1.61 (inactive) | 0.152 |

| SMILES | fold change [1, 3] | fold change [1, 4] | cell count [1, 5] | cell count [1, 6] | z-score [2, 7] | z-score [2, 8] |
| --- | --- | --- | --- | --- | --- | --- |
| COc1cc(C2c3cc4c(cc3C(O[C@@H]3O[C@@H]5COC(C)O[C@H]5C(O)C3O)[C@H]3COC(=O)[C@H]23)OCO4)cc(OC)c1O (stereo not given in full) | 0.94 (inactive) | 1.28 | 2100 | 2240 | -0.7 (inactive) | -0.559 |
| CCC[C@@H]1OC2C[C@H]3[C@@H]4CCC5=CC(=O)C=C[C@]5(C)[C@@H]4C(O)C[C@]3(C)[C@@]2(C(=O)CO)O1 (stereo not given in full) | 1.01 (inactive) | 0.72 | 3350 | 3330 | -0.541 (inactive) | -0.57 |
| C[C@H]1CC[C@H]2[C@@H](C)C(OC(=O)CCC(=O)O)O[C@H]3O[C@@]4(C)CC[C@@H]1[C@]32OO4 (stereo not given in full) | 0.953 (inactive) | 0.708 | 4220 | 4430 | -0.298 (inactive) | -0.0832 |
| O=C1C(Cl)=C(N2CCOCC2)C(=O)N1c1ccc(Cl)c(Cl)c1 | 0.939 (inactive) | 0.753 | 7840 | 8360 | -0.367 (inactive) | -0.893 |
| COc1cccc2c1C(=O)c1c(O)c3c(c(O)c1C2=O)C[C@@](O)(C(C)=O)CC3O[C@H]1CC(N)C(O)C(C)O1 (stereo not given in full) | 0.959 (inactive) | 0.948 | 2300 | 2390 | 2.59 (active) | -0.443 |
| CN(C)C1C(=O)C(C(N)=O)=C(O)[C@@]2(O)C(=O)C3=C(O)c4c(O)ccc(Cl)c4C(O)[C@H]3C[C@@H]12 (stereo not given in full) | 0.836 (inactive) | 1.66 | 6970 | 8340 | 3.28 (active) | 5.13 |
| NC(=O)C(CCC(F)(F)F)N(Cc1ccc(-c2ncon2)cc1F)S(=O)(=O)c1ccc(Cl)cc1 (stereo not given) | 0.918 (inactive) | 0.873 | 6710 | 7310 | -0.464 (inactive) | 0.74 |
| CNC(=O)C(Cc1c[nH]c2ccccc12)NC(=O)C(CC(=O)NO)CC(C)C (stereo not given) | 0.883 (inactive) | 0.261 | 7640 | 8650 | 0.112 (inactive) | 0.643 |
| O=C(O)C(S)=Cc1c[nH]c2ccc(F)cc12 | 0.952 (inactive) | 0.47 | 7180 | 7550 | -0.325 (inactive) | -0.491 |
| O=C1O[C@H](C(O)CO)C(O)C1O (stereo not given in full) | 0.859 (inactive) | 0.731 | 8460 | 9850 | -0.207 (inactive) | -0.154 |
| Cc1c(C(=O)Nc2ccc(N3CCC(N4CCOCC4)CC3)c(C#N)c2)cnn1-c1ccc(Cl)cc1 | 0.979 (inactive) | 0.399 | 1870 | 1910 | -0.464 (inactive) | -0.322 |
| CC1O[C@@H](OC2C(Oc3cc(O)c(C(=O)CCc4ccc(O)cc4)c(O)c3)OC(CO)C(O)C2O)C(O)C(O)C1O (stereo not given in full) | 0.973 (inactive) | 0.587 | 8080 | 8300 | -0.155 (inactive) | -0.191 |
| O=c1[nH]c(=O)n(C2CC(O)C(CO)O2)cc1C(F)(F)F (stereo not given) | 1.15 (inactive) | 0.574 | 1670 | 1450 | -0.198 (inactive) | -0.513 |
| CC(=O)Nc1ccc(NC(=S)NC(=O)c2ccc(C(C)(C)C)cc2)cc1 | 1 (inactive) and 1.05 (inactive) | 1.21 and 0.561 | 1820 and 1680 | 1820 and 1600 | -0.38 (inactive) | 0.0517 |
| C[N+]1(C)[C@@H]2CC(OC(=O)C(O)(c3cccs3)c3cccs3)C[C@H]1C1OC12 (stereo not given in full) | 0.933 (inactive) | 0.479 | 9300 | 9960 | -0.398 (inactive) | -0.0197 |
| O=C(Nc1ccc(S(=O)(=O)Nc2ccccc2Cl)c(Cl)c1)c1ccccn1 | 0.91 (inactive) | 0.513 | 8160 | 8970 | -0.368 (inactive) | -0.0416 |
| CC(C)(C)OC(=O)NC1CCCCCC=CC2C[C@@]2(C(=O)NS(=O)(=O)C2CC2)NC(=O)C2CC(OC(=O)N3Cc4cccc(F)c4C3)CN2C1=O (stereo not given in full) | 0.897 (inactive) | 1.55 | 6840 | 7630 | -0.451 (inactive) | 0.469 |
| C=C1CC[C@H]2[C@@](C)(CCC(O)[C@@]2(C)CO)C1CC=C1C(=O)OCC1O (stereo not given in full) | 0.97 (inactive) | 0.896 | 6090 | 6280 | -0.657 (inactive) | -0.629 |
| CC(=O)O[C@]1(C(C)=O)CC[C@H]2[C@@H]3C[C@H](C)C4=CC(=O)C=C[C@]4(C)[C@@]3(F)[C@H](O)C[C@@]21C | 0.862 (inactive) | 1.9 | 5370 | 6240 | -0.0969 (inactive) | -0.184 |
| [K+] | 0.939 (inactive) | 0.429 | 7790 | 8290 | 0.0668 (inactive) | 0.0929 |

— PubChem BioAssay
